TbPYK inhibitor: blocks Trypanosoma brucei pyruvate kinase. TbPYK enzyme, Kinase-Glo Plus ATP luminescence, 45 min. Potency, µM (doses to about 76.8 µM), for the others: at the top dose activity, negative = inhibition, actives largely listed as inhibitors. hit rate 0.12% among 410,000. AID 624173; note: potency is the fitted concentration of half-maximal effect; nearly all actives have a fitted effect of over 50% in size
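In this concentration-response screen, enzyme-free wells defined baseline while DMSO plates tracked drift. Each reaction combined TbPYK, substrate, compound and 130 uM ADP for 45 min at room temperature. Kinase-Glo Plus luminescence gave the signal.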
Vaccinia mCherry: inhibitors of vaccinia virus infection (mCherry reporter signal) | hit rate 0.63% among 310,000 | Vaccinia virus mCherry reporter infection, fluorescence | AID 720579 | Potency, µM (doses to about 36.5 µM), for the others: top-dose activity change, negative = inhibition, usual class: inhibitors; calls by dose curve; tested in A549 cells; note: potency is the fitted concentration of half-maximal effect; nearly all actives have a fitted effect of over 35% in size
Vaccinia Venus: vaccinia inhibition (Venus reporter); Vaccinia virus Venus reporter expression, fluorescence; Potency, µM (doses to about 36.5 µM), inactives show top-dose activity change, negative = inhibition, actives largely listed as inhibitors; hit rate 0.46% among 330,000; AID 720580; calls by dose curve; tested in A549 cells; note: potency is the fitted concentration of half-maximal effect; nearly all actives have a fitted effect of over 30% in size
LmPK inhibitor: inhibitors of Leishmania mexicana pyruvate kinase; Q27686; purified LmPK, Kinase-Glo ATP luminescence, 1 h; Potency, µM (highest dose often 57.5 µM), for inactives: at the top dose activity change, negative = inhibition, hits mostly inhibitors; hit rate 0.37% among 290,000; AID 1721; note: potency is the fitted concentration of half-maximal effect
Target sequence (Q27686 whole entry, looked up): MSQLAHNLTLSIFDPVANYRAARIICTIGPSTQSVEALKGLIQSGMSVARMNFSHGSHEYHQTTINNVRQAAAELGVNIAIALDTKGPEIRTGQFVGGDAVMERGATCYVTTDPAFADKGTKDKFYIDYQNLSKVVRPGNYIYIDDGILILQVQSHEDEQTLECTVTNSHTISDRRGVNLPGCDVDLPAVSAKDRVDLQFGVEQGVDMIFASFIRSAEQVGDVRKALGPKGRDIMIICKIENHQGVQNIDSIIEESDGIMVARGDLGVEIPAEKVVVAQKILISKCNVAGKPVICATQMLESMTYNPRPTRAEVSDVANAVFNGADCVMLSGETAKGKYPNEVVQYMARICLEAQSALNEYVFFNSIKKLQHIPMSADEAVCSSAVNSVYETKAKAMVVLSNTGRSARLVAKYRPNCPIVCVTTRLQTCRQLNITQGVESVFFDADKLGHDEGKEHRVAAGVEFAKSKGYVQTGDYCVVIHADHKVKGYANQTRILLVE
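Pyruvate kinase activity monitored as ATP production (luciferase luminescence). Conditions: 0.1 nM enzyme, 0.5 mM PEP, 0.1 mM ADP, 1 h, RT; normalized against uninhibited and no-enzyme wells.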
HCMV antiviral: human cytomegalovirus inhibition; HFF cells, HCMV-luciferase reporter, 72 h; stronger effect = lower value; AID 1259415; hit rate 4.5% among 410,000; activity change, negative = inhibition, % at 57.5 µM; in the data active = activity change below about -60%; inconclusive = no clear call, values can overlap the other calls; inactive = above about -39%
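Human foreskin fibroblasts infected with luciferase-reporter HCMV at MOI 1 PFU/cell, compounds at two doses. Luciferase measured 72 h post infection; normalized to buffer-only basal and Salinomycin (10uM) controls.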
* = called active by the depositor; i = inactive; ? = inconclusive; / = no result shown; [ ] = another dose, or the depositor's remark. A selection: hits, their analogues and other compounds. The true share with any hit is near 5%. Unless noted, calls come from the whole dose curve; as a rule, active = well fitted curve in the direction sought with a large enough effect; inconclusive = small, poorly fitted or top-dose-only effect, or another doubt; inactive = no such curve, though single readings can be large; an effect the other way counts as inactive or inconclusive. % is set by controls: 0 for no effect and ±100 for the full control effect.

SMILES	TbPYK inhibitor	Vaccinia mCherry	Vaccinia Venus	LmPK inhibitor	HCMV antiviral
CC(C)(CO)CNc1ccn2nccc2n1	-3%	-13%	-14%	/	-70*
Cc1cnc(C(=O)N(CCCn2ccnc2)C2C(=O)Nc3ccccc3N=C2c2ccccc2)cn1 (stereo unspecified)	2%	25%	-1%	/	8
COc1ccc(Sc2nc(-c3ccccn3)ncc2OC)cc1	-2%	?	?	1%	?
O=c1ccnc(Nc2ccc([N+](=O)[O-])cc2)[nH]1	0%	-4%	7%	/	-71*
O=[N+]([O-])c1ccc(Cl)c(S(=O)(=O)Nc2cccc(-c3ccc(N4CCOCC4)nn3)c2)c1	1%	?	-25%	/	?
Cc1cccc(C)c1NCc1nnc(SCC(=O)Nc2nc(-c3ccccc3)cs2)n1-c1ccccc1	3%	-13%	-6%	-3%	-32
Cc1cnc(C(=O)NC2CC(C)(C)Cc3c2cnn3-c2ccccc2)cn1 (stereo unspecified)	2%	-16%	-14%	-2%	-17
N#Cc1ccccc1OCC(=O)OCC(=O)NC1CCCCC1	-1%	-9%	-6%	/	7
COc1ccc(C(C#N)(CCC#N)CCC#N)cc1OC	6%	/	6%	-4%	64
O=C1NC(=O)C(CSc2ccccc2)(c2ccccc2)N1 (stereo unspecified)	-2%	-2%	-9%	/	-11
S=c1[nH]nc(CCSCc2ccccc2)n1-c1ccccc1	5.6µM*	/	/	-7%	-25
Cn1c(CN2CCCC2)nc2cc(NC(=O)c3ccc(Cl)cc3)ccc21	-4%	-13%	-28%	0%	-73*
Cc1cc(/C=N/NC(=O)c2c(Br)cnn2C)c(C)n1-c1cccc(Br)c1	0%	-15%	-14%	0%	-65*
Cc1c(NC(=O)CN2C(=O)NC(C)(c3ccccc3Cl)C2=O)c(=O)n(-c2ccccc2)n1C (stereo unspecified)	-5%	-9%	-6%	-3%	/
Cc1cc(=O)oc2c3c(cc(OCC(=O)NCc4ccccc4)c12)OC(C)(C)CC3	1%	-9%	5%	-2%	57
Cc1nn(Cc2ccc(Cl)c(Cl)c2)c(C)c1NC(=O)c1cc(CC(C)C)on1	2%	11µM*	?	2%	-31
CCOc1ccc(C2C(C(=O)Nc3ccccc3)=C(C)Nc3nc(SCc4cc(C)ccc4C)nn32)cc1 (stereo unspecified)	3%	1%	-10%	/	16
CCCCCCC[n+]1ccc(/C=C/c2c(C)[nH]c3ccccc23)c2ccccc21	/	i	i	/	/
CCOC(=O)/C(=C\c1ccccc1)C(=O)c1cc(C(C)=O)c(Nc2ccccc2)s1	3%	-11%	-2%	0%	-105*
CCc1ccc(CNC(=O)c2cc3c(C)nc4ccccc4c3o2)cc1	1%	?	?	7%	-64*
NC(Cc1ccc(F)cc1)c1csc(Nc2cnccn2)n1 (stereo unspecified)	-7%	10µM*	11µM*	/	202
O=C(Nc1nc2cc3c(cc2s1)OCCO3)c1cccc(N2C(=O)CCC2=O)c1	2%	i	-5%	-2%	4
CN(C)c1ccc(NC(=O)Nc2ccc3c(c2)c(=O)n(C)n3Cc2ccccc2)cc1	-6%	i	-10%	/	-30
CC(=O)Nc1ccccc1-c1nc2ccc(C(=O)N3CCN(c4cc(C)ccc4C)CC3)cc2[nH]c1=O	8%	-21%	?	6%	-65*
COCCCNC(=O)CSC1=Nc2ccccc2C2=NC(c3ccccc3)C(=O)N12 (stereo unspecified)	0%	/	/	-3%[11.5 µM]	-64*
SMILES	TbPYK inhibitor	Vaccinia mCherry	Vaccinia Venus	LmPK inhibitor	HCMV antiviral
CCOc1cc(C(=O)Nc2ccc3nc(Nc4cccc(Cl)c4)cc(C)c3c2)cc(OCC)c1OCC	7%	-15%	-21%	/	-29
Cc1cc(C(=O)N(C)CC(=O)Nc2ccc(Cl)c(C(F)(F)F)c2)no1	-3%	-12%	-24%	/	-6
COc1ccccc1N1CCN(C(=O)c2ccc(C(C)(C)C)cc2)CC1	?	11µM*	10µM*	2%	-36
Cc1c(C2CC(=O)N(c3ccccc3)C2=O)[nH]n(-c2ccccc2)c1=O (stereo unspecified)	-12%	/	-2%	-5%	-15
Cc1ccc(/C=C/c2nc3ccccc3n2S(=O)(=O)c2cccc(Cl)c2)cc1	-9%	-8%	-14%	/	-82*
CC(C)c1cccc(-c2csc(C(C)(O)c3ccncc3)n2)c1 (stereo unspecified)	2%	i	-7%	/	-77*
Cc1cc(NC(=O)COC(=O)C2CCCN2C(=O)c2cccs2)no1 (stereo unspecified)	1%	/	/	3%	-24
O=C1NC(=Nc2ccc(Cl)cc2)/C(=C/c2ccco2)S1	-4%	-1%	12%	-8%	-80*
COc1ccc(/C=C/C(=O)c2c(O)c(OC)c3occc3c2OC)cc1	-3%	/	/	4%	9
Cc1ccccc1Cn1c2ccccc2c2cnn(CC(=O)NCc3cccc(Cl)c3)c(=O)c21	-1%	-20%	-12%	/	-78*
Cc1ccc(NC(=O)CN2C(=O)COc3ccc(S(=O)(=O)N4CCCCCC4)cc32)cc1Cl	-10%	-26%	-15%	/	-84*
COc1ccc(C(=O)Nc2ccccc2-c2nnn(CC(=O)Nc3ccc4c(c3)OCCO4)n2)cc1	0%	-2%	-13%	-1%	-63*
Cc1ccccc1CN1CCCC(C(=O)Nc2ccc(-c3ccn[nH]3)cc2)C1 (stereo unspecified)	2%	?	?	-8%	-63*
O=S(=O)(O)c1cccc2c(N=Nc3ccc(O)c4ncccc34)cccc12	-14%	/	/	-5%	/
CN(c1ccccc1)P(=O)(N1CC1)N1CC1	-14%	i	-2%	/	-2
CN1CCC(N(C)S(=O)(=O)c2ccc(NC(=O)COc3cccc(Cl)c3)cc2)CC1	1%	?	?	/	-27
CCCCn1c(SCC(=O)N2CCc3ccccc32)nnc1-c1ccncc1	-9%	/	/	4%	-38
CC(=O)NC(CCS(C)(=O)=O)C(=O)Nc1cccc(Cl)c1Cl (stereo unspecified)	3%	-25%	3%	-3%	5
CCOc1ccc(CNC(=O)c2ccc(NC(=O)N3CCCCc4ccccc43)cc2)cc1OC	0%	-2%	2%	/	10
CC(C)CN(C(=O)c1ccc([N+](=O)[O-])s1)c1c(N)n(Cc2ccccc2)c(=O)[nH]c1=O	1%	20µM*	?	/	-27
CCCCCn1c2nc3ccccc3nc2c2c(=O)n(CC(C)C)cnc21	2%	-14%	-6%	12%	/
O=C(C[C@H]1C/C=C\C[C@H](Cc2ccc(F)cc2)C(=O)O[C@@H](c2ccccc2)CNC1=O)NCCO	-11%	i	-10%	/	15
Cc1cc(C)cc(NC(=S)/N=C(\N)Nc2nc(C)c3ccccc3n2)c1	1%	?	-19%	0%	-79*
CCOc1ccc(C(=O)N/N=C/c2ccc(-c3ccc(S(=O)(=O)Nc4ncccn4)cc3)o2)cc1	-6%	/	/	8%	2
Cc1ccc(CN(C)CC(=O)Nc2ccccc2C(=O)NC2CC2)o1	-2%	/	/	/	-20
CN(c1cccnc1)c1ncnc2[nH]ncc12	5%	i	-11%	-2%	0
Cc1ccc(S(=O)(=O)CCc2nc3ccccc3n2CCC#N)cc1	6%	-24%	-21%	-2%	-81*
